Experiment [1] has as its target sheep Cyclooxygenase-2 (Cox2), PTGS2 (gene 443460) (UniProt P79208). Kind of experiment: NVS_ENZ_oCOX2: NovaScreen (NVS) Enzymatic Assay for sheep Cyclooxygenase-2 (Cox2) (AID 2283231). Summed up: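 Enzyme from ovine placenta, cell-free; colorimetric absorbance read 0.66 hour after dosing, loss of signal vs DMSO. Screened in duplicate at 25 uM, then concentration-response up to 50 uM.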

In experiment [2] the target is rat Monoamine Oxidase, MAO-B, Central (MAOBC), Maob (gene 25750) (UniProt P19643). The experiment in a line: NVS_ENZ_rMAOBC: NovaScreen (NVS) Enzymatic Assay for rat Monoamine Oxidase, MAO-B, Central (MAOBC) (AID 2283238). Summed up:
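Here MAO-B activity in rat brain preparations is quantified radiometrically, counts taken at 1.17 hours. Concentration-response runs reach 50 uM, with plate controls, and values are fitted as loss of signal from the DMSO baseline.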

For experiment [3], the target named is sheep Cyclooxygenase-1 (Cox1), PTGS1 (gene 443551) (UniProt P05979). Kind of experiment: NVS_ENZ_oCOX1: NovaScreen (NVS) Enzymatic Assay for sheep Cyclooxygenase-1 (Cox1) (AID 2283239).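 Further: actives reduce cyclooxygenase activity so potencies are for inhibitors.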 Summed up:
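Absorbance read-out of cyclooxygenase activity in a cell-free preparation from sheep seminal vesicles, taken 0.66 hour after dosing. Initial testing was in duplicate at 25 uM, and confirmatory testing was run in concentration series.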

In experiment [4] the target is rat Constitutive Nitric Oxide Synthase (CNOS), Nos1 (gene 24598) (UniProt P29476). The experiment in a line: NVS_ENZ_rCNOS: NovaScreen (NVS) Enzymatic Assay for rat Constitutive Nitric Oxide Synthase (CNOS) (AID 2283236). Summed up:
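Single 25 uM duplicate screen, then concentration series to 50 uM for chemicals meeting threshold. Rat brain membrane-derived CNOS activity detected radiometrically by filtration and scintillation counting, 1 h after compound addition; DMSO as baseline.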

Experiment [5] has as its target human Serotonin, 5-Hydroxytryptamine Receptor 2A (5HT2A), HTR2A (gene 3356) (UniProt P28223). Kind of experiment: NVS_GPCR_h5HT2A: NovaScreen (NVS) G Protein-Coupled Receptor Assay for human Serotonin, 5-Hydroxytryptamine Receptor 2A (5HT2A) (AID 2283249). The method in brief: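 Radioligand displacement on human cortex tissue extract, counted by filtration and scintillation 1.5 h post-dosing. Initial single-concentration screen at 25 uM in duplicate, concentration series in follow-up; DMSO as baseline.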

In experiment [6] the target is Adenosine receptor A1 (Bos taurus) (UniProt P28190). The experiment in a line: NVS_GPCR_bAdoR_NonSelective: NovaScreen (NVS) G Protein-Coupled Receptor Assay for bovine Adenosine Receptor (AdoR), Non-selective Binding (AID 2283244). The method in brief:
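Cell-free binding with membranes from bovine striatum: radioligand displaced by test chemical, read after 1 h by filtration and scintillation. Single-point 25 uM duplicate primary, 50 uM top concentration in follow-up curves, DMSO baseline.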

Experiment [7] addresses rat Adenylate Cyclase, Forskolin Stimulated, Adcy5 (gene 64532) (UniProt Q04400). The experiment in a line: NVS_ENZ_rACFSKBinding: NovaScreen (NVS) Enzymatic Assay for rat Adenylate Cyclase, Forskolin Stimulated (AID 2283232). Summed up: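 Chemicals were first tested at 25 uM in duplicate, then hits run as concentration series with top concentration 50 uM. Enzyme source was rat forebrain membranes; radiometric filter read-out after 1 h, referenced to DMSO.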

Experiment [8] has as its system rat Monoamine Oxidase, MAO-A, Peripheral (MAOAP), gene 29253. The experiment in a line: NVS_ENZ_rMAOAP: NovaScreen (NVS) Enzymatic Assay for rat Monoamine Oxidase, MAO-A, Peripheral (MAOAP) (AID 2283237). Summed up: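 Scintillation counting tracked MAO-A activity in a cell-free rat liver mitochondrial membrane prep, read 1.17 hours after compound addition. Single-point duplicate testing at 25 uM preceded concentration-response follow-up; activity was fitted relative to DMSO.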

Experiment [9] concerns the target rat Monoamine Oxidase, MAO-B, Peripheral (MAOBP), Maob (gene 25750) (UniProt P19643). The experiment in a line: NVS_ENZ_rMAOBP: NovaScreen (NVS) Enzymatic Assay for rat Monoamine Oxidase, MAO-B, Peripheral (MAOBP) (AID 2283242).
For experiment [10], the target named is human Vascular Endothelial Growth Factor Receptor 3 (VEGFR3), FLT4 (gene 2324) (UniProt P35916). The experiment in a line: NVS_ENZ_hVEGFR3: NovaScreen (NVS) Enzymatic Assay for human Vascular Endothelial Growth Factor Receptor 3 (VEGFR3) (AID 2283229). The method in brief: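 Chemicals first run in duplicate at 25 uM, with actives re-tested in concentration series to a top of 50 uM. Recombinant VEGFR3 activity measured after 1 h via fluorescence with mobility-shift product separation; inhibition fitted relative to DMSO.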

The subject of experiment [11] is bovine Histamine 1 Receptor (H1), gene 281231. Kind of experiment: NVS_GPCR_bH1: NovaScreen (NVS) G Protein-Coupled Receptor Assay for bovine Histamine 1 Receptor (H1) (AID 2283246). Summed up:
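Hits from a 25 uM duplicate primary screen were retested in concentration series (top 50 uM); binding measured as scintillation-counted displacement of radioligand from bovine cerebellar membranes after 1 h, normalised to DMSO.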

The subject of experiment [12] is bovine Angiotensin II Receptor Type 2 (AT2), gene 407157. Kind of experiment: NVS_GPCR_bAT2: NovaScreen (NVS) G Protein-Coupled Receptor Assay for bovine Angiotensin II Receptor Type 2 (AT2) (AID 2283240). The method in brief: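 Radioligand displacement on bovine cerebellar membranes, 1 hour incubation, filter-based scintillation counting; loss of signal vs DMSO. Duplicate single-point screen at 25 uM, then concentration-response to 50 uM maximum.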

In experiment [13] the test system is guinea pig Leukotriene B4 Receptor (LTB4), gene 100379538. Kind of experiment: NVS_GPCR_gLTB4: NovaScreen (NVS) G Protein-Coupled Receptor Assay for guinea pig Leukotriene B4 Receptor (LTB4) (AID 2283247). Summed up: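 Membranes from guinea pig spleen incubated 2 h with radioligand and compound; bound counts measured by filtration and scintillation. Screened first at 25 uM in duplicate, then actives titrated to a 50 uM top concentration relative to DMSO.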

The target in experiment [14] is guinea pig Leukotriene D4 Receptor (LTD4), CYSLTR1 (gene 100135514) (UniProt Q2NNR5). Kind of experiment: NVS_GPCR_gLTD4: NovaScreen (NVS) G Protein-Coupled Receptor Assay for guinea pig Leukotriene D4 Receptor (LTD4) (AID 2283248). Summed up:
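Guinea pig lung membrane preparation; bound radioligand measured by filter scintillation after 1 h, loss of signal versus DMSO marking displacement. Compounds tested at 25 uM in duplicate, hits retested to max 50 uM.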

For experiment [15], the target named is rat Catechol-O-Methyl Transferase (COMT), Comt (gene 24267) (UniProt P22734). Kind of experiment: NVS_ENZ_rCOMT: NovaScreen (NVS) Enzymatic Assay for rat Catechol-O-Methyl Transferase (COMT) (AID 2283235). Summed up:
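Rat dorsal striatum extract served as COMT source; product quantified by HPLC/spectrophotometry, read at 0 h after dosing. Primary single-concentration screen at 25 uM, followed by concentration series to a 50 uM maximum.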

Experiment [16] has as its target rat Acetylcholinesterase (AChE), Ache (gene 83817) (UniProt P37136). Kind of experiment: NVS_ENZ_rAChE: NovaScreen (NVS) Enzymatic Assay for rat Acetylcholinesterase (AChE) (AID 2283233). The method in brief:
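Compounds first screened at 25 uM in duplicate, then those passing threshold tested in concentration series up to 50 uM, against AChE from rat brain membranes. Enzyme activity read by absorbance at 0.33 h; inhibition scored versus DMSO.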

Experiment [17] has as its target rabbit Imidazoline 2 Central (I2C), CKB (gene 100009085) (UniProt P00567). Kind of experiment: NVS_ENZ_rabI2C: NovaScreen (NVS) Enzymatic Assay for rabbit Imidazoline 2 Central (I2C) (AID 2283228). The method in brief:
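Rabbit brain membranes, cell-free; readout by filter-based scintillation counting 1.5 hours after dosing, loss of signal vs DMSO. Initial duplicate test at 25 uM, then concentration-response with 50 uM top concentration.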

Experiment [18] deals with bovine Dopamine Receptor (DR), Non-selective Binding, DRD1 (gene 281125) (UniProt Q95136). Kind of experiment: NVS_GPCR_bDR_NonSelective: NovaScreen (NVS) G Protein-Coupled Receptor Assay for bovine Dopamine Receptor (DR), Non-selective Binding (AID 2283241). The method in brief:
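Filter-based radioligand binding with bovine striatal membrane, incubated 1 h; DMSO as negative baseline. Initial duplicate single-point test at 25 uM preceded concentration series for actives.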

Experiment [19] in a line: NVS_GPCR_bNPY_NonSelective: NovaScreen (NVS) G Protein-Coupled Receptor Assay for bovine Neuropeptide Y (NPY) Receptor, Non-selective Binding (AID 2283245). The method in brief:
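Displacement of radioligand from bovine hippocampal membrane receptors, read by filtration and scintillation counting after 1 hour. Concentration-response to a top of 50 uM followed a 25 uM duplicate primary screen. Loss of signal versus DMSO.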

SMILES strings stand for the structures. Where “and” joins values, the source holds several entries; their conditions need not be identical. Equal values may be shown once. Inconclusive results are not listed. A structure can be active in one record and inactive in another. Calls of active or inactive are those of the source. How the source made its calls: active means hit-call score of the fitted dose curve at least 0.9, where 1 is the maximum; inconclusive means response in the unintended direction; inactive means score below 0.9.

sheep Cyclooxygenase-2 (Cox2), PTGS2 (gene 443460), sequence (P79208 whole entry, looked up): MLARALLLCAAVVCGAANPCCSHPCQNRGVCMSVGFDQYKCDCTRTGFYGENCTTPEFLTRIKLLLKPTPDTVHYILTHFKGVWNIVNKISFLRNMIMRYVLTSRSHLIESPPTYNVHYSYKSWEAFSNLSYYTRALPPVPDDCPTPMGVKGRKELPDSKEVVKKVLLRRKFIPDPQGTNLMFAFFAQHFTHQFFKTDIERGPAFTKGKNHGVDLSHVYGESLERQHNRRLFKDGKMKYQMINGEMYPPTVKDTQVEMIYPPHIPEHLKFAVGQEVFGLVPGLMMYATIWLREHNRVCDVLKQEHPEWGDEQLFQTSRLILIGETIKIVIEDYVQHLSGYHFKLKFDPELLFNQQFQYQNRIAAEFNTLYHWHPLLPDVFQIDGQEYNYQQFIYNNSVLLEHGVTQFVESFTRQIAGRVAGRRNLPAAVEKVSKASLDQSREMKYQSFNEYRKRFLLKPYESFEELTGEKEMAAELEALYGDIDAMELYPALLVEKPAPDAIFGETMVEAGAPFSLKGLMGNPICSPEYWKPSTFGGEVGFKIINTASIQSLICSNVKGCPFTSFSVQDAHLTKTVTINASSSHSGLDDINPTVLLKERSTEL
Adenosine receptor A1 (Bos taurus), sequence (P28190 whole entry, looked up): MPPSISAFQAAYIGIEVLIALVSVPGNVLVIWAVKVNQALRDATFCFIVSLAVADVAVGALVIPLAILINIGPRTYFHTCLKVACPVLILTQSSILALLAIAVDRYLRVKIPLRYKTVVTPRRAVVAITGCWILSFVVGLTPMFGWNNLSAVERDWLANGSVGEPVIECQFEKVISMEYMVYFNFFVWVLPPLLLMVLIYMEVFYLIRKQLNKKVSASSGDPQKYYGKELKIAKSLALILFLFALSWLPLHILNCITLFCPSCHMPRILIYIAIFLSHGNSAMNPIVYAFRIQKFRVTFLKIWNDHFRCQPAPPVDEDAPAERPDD
sheep Cyclooxygenase-1 (Cox1), PTGS1 (gene 443551), sequence (P05979 whole entry, looked up): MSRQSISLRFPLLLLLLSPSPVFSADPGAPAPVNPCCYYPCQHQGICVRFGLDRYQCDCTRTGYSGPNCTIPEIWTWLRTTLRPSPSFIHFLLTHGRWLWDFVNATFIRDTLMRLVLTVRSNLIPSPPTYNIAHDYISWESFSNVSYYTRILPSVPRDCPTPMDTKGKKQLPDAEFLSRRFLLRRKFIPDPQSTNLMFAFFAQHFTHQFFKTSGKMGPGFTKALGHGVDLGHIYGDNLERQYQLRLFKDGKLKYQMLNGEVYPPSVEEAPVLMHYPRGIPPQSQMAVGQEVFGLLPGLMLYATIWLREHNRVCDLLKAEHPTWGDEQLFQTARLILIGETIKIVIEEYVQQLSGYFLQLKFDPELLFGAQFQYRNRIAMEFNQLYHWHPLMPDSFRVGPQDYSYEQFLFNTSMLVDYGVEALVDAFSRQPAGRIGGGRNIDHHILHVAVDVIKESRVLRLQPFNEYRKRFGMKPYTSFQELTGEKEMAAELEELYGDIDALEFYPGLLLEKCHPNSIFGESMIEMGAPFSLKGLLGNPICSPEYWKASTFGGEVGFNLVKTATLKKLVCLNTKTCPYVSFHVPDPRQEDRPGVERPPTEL
rat Monoamine Oxidase, MAO-B, Central (MAOBC), Maob (gene 25750), sequence (P19643 whole entry, looked up): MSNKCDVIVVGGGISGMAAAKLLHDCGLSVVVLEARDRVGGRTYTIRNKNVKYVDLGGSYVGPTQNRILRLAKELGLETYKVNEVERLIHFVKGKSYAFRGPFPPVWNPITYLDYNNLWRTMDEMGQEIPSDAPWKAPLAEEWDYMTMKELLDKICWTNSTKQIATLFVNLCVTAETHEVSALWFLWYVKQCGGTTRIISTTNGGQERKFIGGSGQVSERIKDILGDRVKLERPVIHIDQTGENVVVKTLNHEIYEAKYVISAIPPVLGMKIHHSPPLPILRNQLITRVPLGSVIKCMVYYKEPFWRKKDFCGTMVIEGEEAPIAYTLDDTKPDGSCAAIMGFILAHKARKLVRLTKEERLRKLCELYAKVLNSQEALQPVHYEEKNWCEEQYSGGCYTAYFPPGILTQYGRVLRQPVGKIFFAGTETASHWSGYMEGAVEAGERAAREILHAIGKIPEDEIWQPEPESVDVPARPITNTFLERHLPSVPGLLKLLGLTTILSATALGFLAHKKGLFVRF
rat Monoamine Oxidase, MAO-B, Peripheral (MAOBP), Maob (gene 25750), sequence (P19643 whole entry, looked up): as above
rat Adenylate Cyclase, Forskolin Stimulated, Adcy5 (gene 64532), sequence (Q04400 whole entry, looked up): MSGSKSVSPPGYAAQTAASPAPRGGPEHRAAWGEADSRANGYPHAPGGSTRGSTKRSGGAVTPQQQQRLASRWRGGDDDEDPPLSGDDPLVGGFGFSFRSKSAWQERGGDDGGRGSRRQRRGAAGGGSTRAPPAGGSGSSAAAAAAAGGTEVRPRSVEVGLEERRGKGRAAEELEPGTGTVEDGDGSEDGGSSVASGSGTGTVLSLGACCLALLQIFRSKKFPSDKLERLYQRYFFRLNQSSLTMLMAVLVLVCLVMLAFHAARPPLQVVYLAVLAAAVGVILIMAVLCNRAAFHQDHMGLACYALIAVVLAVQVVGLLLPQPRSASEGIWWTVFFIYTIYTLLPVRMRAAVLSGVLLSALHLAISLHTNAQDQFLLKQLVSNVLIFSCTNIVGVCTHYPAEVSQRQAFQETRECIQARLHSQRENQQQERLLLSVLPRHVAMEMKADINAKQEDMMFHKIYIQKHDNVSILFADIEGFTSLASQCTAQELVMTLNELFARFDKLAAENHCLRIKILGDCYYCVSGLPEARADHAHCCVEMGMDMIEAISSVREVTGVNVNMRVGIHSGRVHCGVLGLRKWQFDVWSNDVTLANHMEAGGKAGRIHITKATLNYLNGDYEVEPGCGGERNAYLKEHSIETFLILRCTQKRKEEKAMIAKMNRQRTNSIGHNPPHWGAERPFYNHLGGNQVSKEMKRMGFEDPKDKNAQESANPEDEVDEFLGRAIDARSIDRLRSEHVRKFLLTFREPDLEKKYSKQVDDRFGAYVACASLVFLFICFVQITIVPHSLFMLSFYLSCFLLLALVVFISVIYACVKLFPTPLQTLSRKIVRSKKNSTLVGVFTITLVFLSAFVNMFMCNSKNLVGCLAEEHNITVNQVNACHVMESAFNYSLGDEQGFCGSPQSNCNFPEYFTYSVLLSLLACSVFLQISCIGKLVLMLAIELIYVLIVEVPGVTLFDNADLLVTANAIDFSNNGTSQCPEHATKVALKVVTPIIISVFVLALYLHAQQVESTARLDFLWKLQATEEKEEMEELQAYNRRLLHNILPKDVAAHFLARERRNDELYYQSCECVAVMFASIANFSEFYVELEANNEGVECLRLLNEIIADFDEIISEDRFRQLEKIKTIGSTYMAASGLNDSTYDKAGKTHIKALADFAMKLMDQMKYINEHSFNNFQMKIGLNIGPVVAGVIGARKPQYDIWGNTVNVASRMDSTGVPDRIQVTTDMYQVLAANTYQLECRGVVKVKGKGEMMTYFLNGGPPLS
bovine Dopamine Receptor (DR), Non-selective Binding, DRD1 (gene 281125), sequence (Q95136 whole entry, looked up): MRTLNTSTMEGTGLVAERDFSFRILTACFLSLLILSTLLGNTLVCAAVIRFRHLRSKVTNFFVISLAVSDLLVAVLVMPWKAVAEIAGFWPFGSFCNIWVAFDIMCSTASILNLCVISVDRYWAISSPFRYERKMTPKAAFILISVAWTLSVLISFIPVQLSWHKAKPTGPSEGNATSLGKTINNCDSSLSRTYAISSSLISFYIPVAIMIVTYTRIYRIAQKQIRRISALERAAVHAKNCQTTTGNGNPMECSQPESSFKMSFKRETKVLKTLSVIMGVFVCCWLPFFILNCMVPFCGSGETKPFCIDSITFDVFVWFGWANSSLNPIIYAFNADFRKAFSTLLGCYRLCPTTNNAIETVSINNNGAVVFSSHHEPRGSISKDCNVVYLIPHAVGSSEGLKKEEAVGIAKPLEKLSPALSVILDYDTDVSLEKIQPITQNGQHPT
rat Catechol-O-Methyl Transferase (COMT), Comt (gene 24267), sequence (P22734 whole entry, looked up): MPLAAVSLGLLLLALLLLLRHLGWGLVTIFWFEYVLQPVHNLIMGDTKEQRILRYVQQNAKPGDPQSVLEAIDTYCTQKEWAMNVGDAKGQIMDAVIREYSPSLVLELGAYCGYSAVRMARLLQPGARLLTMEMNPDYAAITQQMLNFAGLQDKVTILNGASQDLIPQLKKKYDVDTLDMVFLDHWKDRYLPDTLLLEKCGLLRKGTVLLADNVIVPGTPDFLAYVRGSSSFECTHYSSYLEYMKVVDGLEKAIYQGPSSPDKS
guinea pig Leukotriene D4 Receptor (LTD4), CYSLTR1 (gene 100135514), sequence (Q2NNR5 whole entry, looked up): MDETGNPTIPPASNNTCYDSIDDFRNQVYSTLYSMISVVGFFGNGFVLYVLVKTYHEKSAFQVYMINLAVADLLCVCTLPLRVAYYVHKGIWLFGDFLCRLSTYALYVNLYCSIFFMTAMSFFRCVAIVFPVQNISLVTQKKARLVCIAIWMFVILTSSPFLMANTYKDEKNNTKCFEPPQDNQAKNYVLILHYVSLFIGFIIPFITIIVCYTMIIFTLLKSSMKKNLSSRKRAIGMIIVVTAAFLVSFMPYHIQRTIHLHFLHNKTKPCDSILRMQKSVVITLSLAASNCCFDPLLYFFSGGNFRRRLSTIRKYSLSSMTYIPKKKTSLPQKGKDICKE

A word on the AC50: it is the concentration at which the activity in the assay is half-maximal. For `CON(C)C(=O)Nc1ccc(Cl)c(Cl)c1`, the outcome in experiment [1] and in experiment [3] was inactive. Besides, in [2], the AC50 was 16.1 µM (active) [middle of 4 runs].

Turning to `CCCCC(CC)COC(=O)c1ccccc1C(=O)OCC(CC)CCCC` (stereo not drawn), the result in experiment [4] was inactive.

Regarding `CCNc1nc(Cl)nc(NCC)n1`, the call in [5] was inactive.

`COc1nc(NC(C)C)nc(NC(C)C)n1`: the AC50 is 1.29 µM (active) in experiment [2] and 25 µM (active) in [6].

With `CN(C)C(=S)SSC(=S)N(C)C`, the AC50 in [7] is 6.85 µM (active). In addition, the compound was classed as inactive in experiment [8], in experiment [3] and in experiment [9].

Turning to `CCNc1nc(Cl)nc(NC(C)C)n1`, the result in experiment [10] and in [11] was inactive. In addition, the AC50 in experiment [1] was 7.07 µM (active) and 12.4 µM (active); in experiment [6], 8.64 µM (active).

As for `Cc1ccc(-c2c(Cl)nc(C#N)n2S(=O)(=O)N(C)C)cc1`, the AC50 in experiment [8] was 3.36 µM (active); in experiment [13] it was 1.93 µM (active). Moreover, the outcome in experiment [12] and in experiment [14] was inactive.

Turning to `C=CC1(C)OC(=O)N(c2cc(Cl)cc(Cl)c2)C1=O` (stereo not drawn), in experiment [1], the AC50 was 5.97 µM (active). For the same compound, the result in experiment [2] and in [3] was inactive.

For `CCOC(=O)CC(SP(=S)(OC)OC)C(=O)OCC` (stereo not drawn), the compound was called inactive in [15] and in [2]. The AC50 in experiment [6] is 9.48 µM (active).

As for `CCOP(=S)(OCC)SCn1c(=O)oc2cc(Cl)ccc21`, the outcome in experiment [4] was inactive.

With `N#CC(CCc1ccc(Cl)cc1)(Cn1cncn1)c1ccccc1` (stereo not drawn), the result in experiment [13] was inactive.

As for `COC(=O)N(OC)c1ccccc1COc1ccn(-c2ccc(Cl)cc2)n1`, the result in experiment [15] was inactive.

In the case of `CS/C(C)=N/OC(=O)N(C)SN(C)C(=O)O/N=C(\C)SC`, the AC50 in experiment [7] was 6.77 µM (active); in [16] it was 2 µM (active).

Regarding `CNC(=S)S`, the outcome in [17], in [7], in experiment [9] and in experiment [11] was inactive.

Consider `CCCCNC(=O)OCC#CI`, for which the AC50 in [7] is 18.1 µM (active) and 19.4 µM (active); in experiment [8] it was 36.8 µM (active) and 25 µM (active); in [9] it was 42.4 µM (active); in experiment [6], 11.9 µM (active); in experiment [19] it was 4.96 µM (active). For the same compound, the outcome in experiment [2], in experiment [18], in experiment [6] and in experiment [19] was inactive.

Values taken from PubChem BioAssay (EPA / NIEHS).
